Data: PubChem BioAssay (Tox21)
Active and inactive are the calls of the source. Calls come from the whole dose curve; as a rule, active = well fitted activation curve with a large enough effect in the repeat runs; inconclusive = weak or mixed curves; inactive = flat fitted curve, though single readings scatter.

Assay: Caspase-3/7 induction in CHO-K1 cells by small molecules, qHTS assay (AID 1346980); note: nearly all actives have a fitted effect of over 15% in size
Settings: CHO-K1 caspase-3/7 induction, Caspase-Glo luminescence, 17 h; series mostly up to 92.4 µM; caspase-3/7 activation: at the top concentration
Method in brief: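 Luminescent Caspase-Glo 3/7 read (30min, room temperature) quantified apoptosis induction. Cells were wild-type CHO-K1, treated with compound for 17hr at 37 C and 5% CO2.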
% is set by controls: 0 for no effect and ±100 for the full control effect; potency is the fitted concentration of half-maximal effect.

**Q.** For CCOP(=S)(OCC)Oc1cc(C)nc(N(CC)CC)n1, which “caspase-3/7 activation” value is on record?
**A.** -1.24% (inactive)

**Q.** With Cc1ccc([N+](=O)[O-])[c]2c1[O][Hg]2 as the molecule, how does the “caspase-3/7 activation” value read?
**A.** -6.13% [at 42.5 µM] (inactive)

**Q.** Which Potency does the source give for CC(=O)[O][Sn]([c]1ccccc1)([c]1ccccc1)[c]1ccccc1 here?
**A.** 122 nM (active)

**Q.** For C=C(C)C(=O)[O][Sn]([CH2]CCC)([CH2]CCC)[CH2]CCC, which Potency is on record?
**A.** 433 nM (active)

**Q.** Which “caspase-3/7 activation” value does the source give for CNC(=O)/C=C(\C)OP(=O)(OC)OC here?
**A.** 0.197% (inactive)

**Q.** Which “caspase-3/7 activation” value does the source give for CC(C)C(Nc1ccc(C(F)(F)F)cc1Cl)C(=O)OC(C#N)c1cccc(Oc2ccccc2)c1 (configuration not stated) here?
**A.** -1.11% (inactive)

**Q.** For N#Cc1ccc(N(CC(N)=O)CC(F)(F)F)cc1C(F)(F)F, which “caspase-3/7 activation” value is on record?
**A.** -0.617% (inactive)

**Q.** For O=C(O)CCCCCCNC1c2ccccc2CCc2ccccc21, which “caspase-3/7 activation” value is on record?
**A.** 4.62% [at 42.5 µM] (inactive)

**Q.** For C=CC(=O)[O][Sn]([CH2]CCC)([CH2]CCC)[CH2]CCC, which Potency is on record?
**A.** 1220 nM (active)

**Q.** For NC(=O)C(Cl)Cl, which “caspase-3/7 activation” value is on record?
**A.** 0.774% (inactive)

**Q.** Which “caspase-3/7 activation” value does the source give for Cc1cccc(Cc2cnc[nH]2)c1C here?
**A.** -0.0304% [at 42.5 µM] (inactive)

**Q.** Which “caspase-3/7 activation” value does the source give for N#CSCc1ccccc1 here?
**A.** 0.526% (inactive)

**Q.** With CCOP(=O)(OCC)Oc1cc(C)nc(C(C)C)n1 as the molecule, how does the “caspase-3/7 activation” value read?
**A.** 0.507% (inactive)

**Q.** With OCC(Br)CBr (configuration not stated) as the molecule, how does the “caspase-3/7 activation” value read?
**A.** -0.285% (inactive)

**Q.** With N#CCCl as the molecule, how does the “caspase-3/7 activation” value read?
**A.** -0.0122% (inactive)

**Q.** For C=CC(=C)C, which “caspase-3/7 activation” value is on record?
**A.** 4.15% (inactive)

**Q.** Which “caspase-3/7 activation” value does the source give for CCn1cc[n+](C)c1 (tested in a mixture with another compound) here?
**A.** -1.3% (inactive)

**Q.** For CC(=O)[O][Pb]([c]1ccccc1)([c]1ccccc1)[c]1ccccc1, which Potency is on record?
**A.** 486 nM (active)

**Q.** For CCCCc1ccccc1, which “caspase-3/7 activation” value is on record?
**A.** -0.562% (inactive)

**Q.** For CCNS(=O)(=O)C(F)(F)C(F)(F)C(F)(F)C(F)(F)C(F)(F)C(F)(F)C(F)(F)C(F)(F)F, which “caspase-3/7 activation” value is on record?
**A.** 0.0187% (inactive)

**Q.** Which “caspase-3/7 activation” value does the source give for Oc1ccc(Cl)c(Cl)c1 here?
**A.** 0.983% (inactive)

**Q.** For O=C(Nc1ccc(F)cc1F)c1cccnc1Oc1cccc(C(F)(F)F)c1, which “caspase-3/7 activation” value is on record?
**A.** -0.762% (inactive)
